The source made the active and inactive calls. How the source made its calls: active means hit-call score of the fitted dose curve at least 0.9, where 1 is the maximum; inactive means score below 0.9.

The results in this text go back to PubChem BioAssay (EPA / NIEHS).

This experiment can be described thus: APR_HepG2_MicrotubuleCSK_24hr: Apredica 24-hour HepG2 Assay for Microtubule CSK Stabilty (AID 2282909). The conditions noted are these: HepG2 microtubule cytoskeleton imaging, actives raise or lower the signal. The protocol:
APR_HepG2_24hr is a cell-based, multiplexed-readout assay that uses HepG2, a human liver cell line, with measurements taken at 24 hours after chemical dosing in a 384-well plate.APR_HepG2_MicrotubuleCSK_24hr is one of 10 assay component(s) measured or calculated from the APR_HepG2_24hr assay. It is designed to make measurements of protein conformation, a form of conformation reporter, as detected with fluorescence intensity signals by HCS Fluorescent Imaging technology.Data from the assay component APR_HepG2_MicrotubuleCSK_24hr was analyzed into 1 assay endpoint. This assay endpoint, APR_HepG2_MicrotubuleCSK_24hr, was analyzed with bidirectional fitting relative to DMSO as the negative control and baseline of activity. Using a type of conformation reporter, measures of protein for gain or loss-of-signal activity can be used to understand the signaling at the cellular-level. Furthermore, this assay endpoint can be referred to as a primary readout, because this assay has produced multiple assay endpoints where this one serves a signaling function. To generalize the intended target to other relatable targets, this assay endpoint is annotated to the cell morphology intended target family, where the subfamily is cell conformation.
Cells were treated with dimethyl sulfoxide (DMSO) as a solvent control at a final concentration of 0.5% v/v or with compounds in DMSO with a resulting final DMSO concentration of 0.5% v/v. Compound treatment was done at concentrations of 0.39, 0.78, 1.56, 3.12, 6.24, 12.5, 25, 50, 100, and 200 uM in duplicate on each plate. Cells were treated with compounds for 1, 24, or 72 hr. Carbonyl […] m-chloro-phenylhydrazone (CCCP) and taxol were used as positive controls for mitochondrial function and cytoskeletal stability, respectively; DMSO served as the negative control for this experiment. Cells were fixed by the direct addition of 50 uL formaldehyde in Hank's Balanced Salt Solution (HBSS) to a final concentration of 3.7%. After incubation in the fixation medium for 30 min at room temperature (293-298 K), cells were rinsed twice with HBSS and treated with cell permeabilization buffer (16 uL of 0.5% Triton X-100) for 10 min at room temperature (293-298 K) before labeling. For mitochondrial membrane potential and mitochondrial measurements, pre-fixed cells were incubated with 50 uL of MitoTracker Red CMXRos (Invitrogen) at a concentration of 250 nM for 30 min before fixation. In the remaining cases, post-fixed cells were labeled by incubation with a multiplexed mixture of primary antibodies in HBSS for 60 min at room temperature (293-298 K) to detect immunoreactivity of c-Jun (1:500), phospho-histone H3 (1:100), phospho-histone H2A.x (1:200), p53 (1:400), alpha-tubulin (1:200) and Hoechst 33342 (2 ug/mL). Cells were labeled for multiplexed imaging on two separate plates: a) Hoechst 33342, MitoTracker Red, phospho-histone H3, and alpha-tubulin, and b) Hoechst 33342, phospho-histone H2A.x, and c-Jun. A final rinse with HBSS (50 uL) was performed before analysis. The primary and secondary antibodies for the proteins were phospho-histone H3 (rabbit anti-phospho-histone H3 and FITC-donkey anti-rabbit IgG), phospho-histone H2A.x (mouse anti-phospho-histone H2A.x and FITC-donkey anti-mouse IgG), c-Jun (rabbit anti-phospho-c-Jun and Cy3-donkey anti-rabbit IgG), p53 (sheep anti-p53 and Cy5-donkey anti-sheep IgG), alpha-tubulin (mouse anti-alpha-tubulin and Cy5-donkey anti-mouse IgG). These antibodies are available as the CellCiphr HepG2 assay kit (Millipore).Digital images of each well were captured using a Cellomics ArrayScan VTI (Thermo Scientific Cellomics) (0.8 NA objective, 0.63x optical coupler, and XF-93 filter set) at 20x magnification. The images were acquired using the autofocus feature of the ArrayScan instrument, which entails the following steps. First, the camera focuses on channel 1 (Hoechst 33342), where nuclei are identified. Second, a Z offset of 1 um is used for capturing mitochondria (MitoTracker Red). […]
What is called AC50 is the concentration giving half of the maximal activity seen. As for `NC(=O)N1C(=O)C(C(=O)c2cc(Cl)cs2)c2cc(F)c(Cl)cc21` (stereo not given), the AC50 was 75.3 µM (active).
Regarding `c1ccc2c(c1)Cc1ccccc1-2`, the result was inactive.
On the same count and under the same terms, the value for `CCc1ccc(CCOc2ccc(CC3SC(=O)NC3=O)cc2)nc1` (stereo not given) was “inactive”.
For `Oc1cccc(O)c1`, the compound was classed as inactive.
On the same count and under the same terms, to `CC[C@H](C)[C@@H](C(=O)O)n1sc2ccccc2c1=O` belongs “inactive”.
Regarding `Oc1cc2ccccc2c2ccccc12`, the AC50 was 55 µM (active).
In the case of `Cc1cc(C)c(O)c(C)c1`, the result was inactive.
Regarding `ClC1=C(Cl)C(Cl)(Cl)C(Cl)=C1Cl`, the compound was called inactive.
In the case of `C[C@@H]1C[C@H]2[C@@H]3CCC4=CC(=O)C=C[C@]4(C)[C@@]3(F)[C@@H](O)C[C@]2(C)[C@@]1(O)C(=O)COP(=O)(O)O`, the AC50 was 94 µM (active).
Regarding `N#C[C@@H]1CC(F)(F)CN1C(=O)CNC1CC2CCC(C1)N2c1ncccn1` (stereo not given in full), the compound was classed as inactive.
The same measure, in the same setting: the value for `CC1=C(/C=C/C(C)=C/C=C/C(C)=C/C(=O)O)C(C)(C)CCC1` was “inactive”.
Regarding `OCCC(F)(F)C(F)(F)C(F)(F)C(F)(F)C(F)(F)C(F)(F)C(F)(F)C(F)(F)F`, the AC50 is 23.1 µM (active).
As for `Nc1cccc2c(N)cccc12`, the call was inactive.
The same measure, in the same setting: to `CC(C)(C)CC(C)(C)c1ccc(O)c(-n2nc3ccccc3n2)c1` belongs “inactive”; to `CC(O)CO` (stereo not given), “inactive”; to `CCC(C)(C)C1CCC(O)CC1` (stereo not given), “inactive”.
On the same count and under the same terms, the value for `CCCCCCCCCCCCN1CCCC1=O` was “inactive”; that for `CCCCCCCCCCCCc1ccccc1S(=O)(=O)O` was “inactive”.
On the same count and under the same terms, the value for `CCCCCCCCOC(=O)CCCCCCCCC(=O)OCCCCCCCC` was “inactive”.
As for `COCC(C)OCC(C)O` (stereo not given), the compound was called inactive.
In the case of `CCCCCCCC(=O)O`, the compound was called inactive.
Same read-out and setting: the value for `COCC(C)O` (stereo not given) was “inactive”.
Turning to `CC(=O)CC(C)(C)O`, the AC50 was 0.0415 µM (active).
Still for that read-out and setting: to `CCCOc1sc(C(=O)N2CCC(c3cc(CN)ccc3F)CC2)c(C)c1Br` belongs 15.6 µM (active).
Regarding `c1ccc2cc3c(ccc4ccccc43)cc2c1`, the compound was classed as inactive.
Take `c1ccc2c(c1)ccc1ccccc12`: the call was inactive.
For `C#C[C@]1(O)CC[C@H]2[C@@H]3CCC4=CC(=O)CC[C@@H]4[C@H]3CC[C@@]21C`, the compound was classed as inactive.
As to `OC1CCCCC1`, the outcome was inactive.
As for `OCCC(F)(F)C(F)(F)C(F)(F)C(F)(F)C(F)(F)C(F)(F)F`, the outcome was inactive.
In the case of `CCC(=C(c1ccc(O)cc1)c1ccc(OCCN(C)C)cc1)c1ccccc1`, the compound was called inactive.
Still for that read-out and setting: to `CC#C[C@]1(O)CC[C@H]2[C@@H]3CCC4=CC(=O)CCC4=C3[C@@H](c3ccc(N(C)C)cc3)C[C@@]21C` belongs “inactive”; to `CN1CCC[C@H]1c1cccnc1`, “inactive”; to `CCCCC(CC)COC(=O)CCCCC(=O)OCC(CC)CCCC` (stereo not given), “inactive”.
On to `CN1CCN(c2ccccc2/C=C2\SCCN(c3ccc(Cl)c(Cl)c3)C2=O)CC1`, for which the AC50 was 80.7 µM (active).
Take `CCCCCCCCC(=O)O`: the compound was classed as inactive.
Same read-out and setting: the value for `CCCCC[C@H](O)CC(=O)CCc1ccc(O)c(OC)c1` was “inactive”; that for `CN(C)C=O` was “inactive”; that for `O=[N+]([O-])c1ccc(O)cc1` was “inactive”.
As to `CCCCOCCO`, the compound was called inactive.
As for `COc1cc(CCC(=O)CC(=O)CCc2ccc(O)c(OC)c2)ccc1O`, the result was inactive.
